“And” between values parts separate entries of the source, which are not always exact repeats. Identical values can stand only once. The source made the active and inactive calls.
Legend:
[1] = target: Albumin (Bos taurus) (UniProt P02769); assay: bovine serum albumin binders on microarray, profiling panel, artefact control for SMM control protein annotation, biochemical, small-molecule microarray, Alexa647 label, 635/667 nm fluorescence (AID 1118); conditions: BSA-A647 binding, fluorescence 635 nm, higher = more signal;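 also: score merges 667 nm emission intensity and signal-to-noise per printed compound spot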
Sequence of Albumin (Bos taurus) (P02769 whole entry, looked up): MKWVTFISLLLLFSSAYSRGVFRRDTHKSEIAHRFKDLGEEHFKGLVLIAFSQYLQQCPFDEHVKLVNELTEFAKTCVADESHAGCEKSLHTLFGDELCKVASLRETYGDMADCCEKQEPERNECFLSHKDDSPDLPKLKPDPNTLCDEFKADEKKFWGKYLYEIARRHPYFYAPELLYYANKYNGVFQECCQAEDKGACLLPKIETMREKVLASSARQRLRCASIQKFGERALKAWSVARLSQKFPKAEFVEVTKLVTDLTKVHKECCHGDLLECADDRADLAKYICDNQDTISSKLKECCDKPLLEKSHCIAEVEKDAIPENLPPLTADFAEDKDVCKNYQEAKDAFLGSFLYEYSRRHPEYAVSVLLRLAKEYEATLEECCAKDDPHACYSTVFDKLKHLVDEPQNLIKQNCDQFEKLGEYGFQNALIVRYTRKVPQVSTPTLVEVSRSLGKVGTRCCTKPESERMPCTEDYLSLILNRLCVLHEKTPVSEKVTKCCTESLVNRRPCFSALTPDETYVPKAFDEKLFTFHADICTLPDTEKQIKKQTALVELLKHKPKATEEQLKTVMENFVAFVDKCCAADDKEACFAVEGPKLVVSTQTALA

[2] = small-molecule microarray binders of probe aXIP, primary screen, biochemical, NeuroSMM set, 635/667 nm fluorescence (AID 1119); conditions: higher = more signal, called active from +8 up or from −8 down;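 also: probe is the protein aXip251-270 applied at 1 µg/mL to compound-printed slides; binding of probe to printed compounds measured as 667 nm fluorescence plus signal to noise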
[3] = small-molecule binders of probe aNOTCH3, primary screen, biochemical, small-molecule microarray, 635/667 nm fluorescence (AID 1120); conditions: higher = more signal;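 also: probe is a biotin-tagged antibody raised against NOTCH3 rather than NOTCH3 protein; score merges spot fluorescence near 667 nm with spot signal to noise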
[4] = small-molecule binders of probe aNOTCH2, primary screen, biochemical, small-molecule microarray, 635/667 nm fluorescence (AID 1121); conditions: higher = more signal;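 also: score merges feature fluorescence read at 667 nm with its signal to noise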
[5] = target: Carbonic anhydrase 2 (Homo sapiens) (UniProt P00918); assay: CAII small-molecule binders, profiling panel, biochemical, small-molecule microarray, Alexa647-labelled CAII (AID 1122); conditions: CAII-A647 binding fluorescence, higher = more signal
[6] = COS7 lysate on small-molecule microarray, probe aHis, 635 nm (AID 1123); conditions: COS7 cell lysate, fluorescence, higher = more signal;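 also: z-score combines 667nm fluorescence intensity with signal-to-noise per printed compound spot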
[7] = compound binding in COS7 lysate, probe aLAP1, primary screen, cell lysate, small-molecule microarray (AID 1124); conditions: probe aLAP1, fluorescence, higher = more signal;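 also: lysate comes from COS7 cells expressing LAP1 and is applied at 0.3 µg/mL; score merges spot fluorescence near 667 nm with signal-to-noise over triplicate slides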
[8] = test system: Sam68 (KHDRBS1); assay: Sam68 small-molecule binders, primary screen, biochemical, small-molecule microarray, 635 nm fluorescence (AID 1125); conditions: small-molecule microarray binding, higher = more signal;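 also: score merges 667 nm channel intensity with signal to noise over triplicate slides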
[9] = test system: Chordin-like protein 2 (CHRDL2); assay: CHRDL2 small-molecule binders, primary screen, biochemical, small-molecule microarray, 635 nm fluorescence (AID 1126); conditions: small-molecule microarray binding, fluorescence 635 nm; higher = more signal;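 also: printed compound slides probed with Chrdl2 protein at 4 µg/mL for 1 h at 4 C; score merges 667 nm emission intensity with signal to noise over three replicate slides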
[10] = target: Concanavalin-A (Canavalia ensiformis) (UniProt P02866); assay: ConA small-molecule binders, primary screen, artefact control for SMM control protein annotation, biochemical, small-molecule microarray, Alexa647 label, 635 nm (AID 1127); conditions: ConA-A647 binding fluorescence, higher = more signal;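 also: z combines 667 nm emission intensity with signal-to-noise across three replicate slides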
Sequence of Concanavalin-A (Canavalia ensiformis) (P02866 whole entry, looked up): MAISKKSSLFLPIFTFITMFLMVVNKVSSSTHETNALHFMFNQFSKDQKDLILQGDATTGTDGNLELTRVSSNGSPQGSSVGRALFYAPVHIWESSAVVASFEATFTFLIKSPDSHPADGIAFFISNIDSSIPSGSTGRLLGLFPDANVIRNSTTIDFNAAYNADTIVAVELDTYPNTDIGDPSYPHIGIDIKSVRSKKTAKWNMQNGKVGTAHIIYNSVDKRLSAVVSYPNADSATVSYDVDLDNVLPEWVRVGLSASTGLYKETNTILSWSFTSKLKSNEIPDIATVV

Structure (SMILES) | composite z-score [1] | composite Z-score [2] | composite z-score [3] | composite z-score [4] | composite z-score [5] | composite z-score [6] | composite z-score [7] | composite z-score [8] | composite z-score [9] | composite z-score [10]
C=CCN(C(=O)C(c1cccs1)N(C(=O)/C=C\C(=O)O)c1c(Cl)cccc1CO)c1ccc(OC)cc1 (stereo not given) | -0.464 and -0.473 | -0.244 (inactive) and 0.222 (inactive) | -0.374 and -0.246 | -0.179 and -0.127 | 0.819 and 0.837 | 1.8 and 0.329 | 0.78 and 0.281 | -0.818 and -0.2 | -4.02 and -0.896 | -0.772 and -1.14
C=CCN(C(=O)C1N(CCCCCCO)C(=O)C2C(C(=O)O)C3C=CC21O3)C(C)(C)C (stereo not given) | -0.171 and -1.11 | 0.148 (inactive) and -0.707 (inactive) | -0.695 and -0.55 | -0.217 and -0.192 | 0.987 and 0.958 | -0.712 and 0.0575 | -0.729 and -0.646 | -1.73 and -0.275 | -4.11 and -4.07 | -0.974 and -2.94
COC(=O)CC=C[C@@H](C)[C@@H](CO)NS(=O)(=O)c1ccc(C)cc1 | 0.0833 and -0.252 | 0.105 (inactive) and 0.309 (inactive) | -0.0391 and 0.111 | -0.0703 and -0.14 | -0.121 and 0.0581 | -0.114 and 0.0271 | -0.144 and -0.481 | -0.182 and 0.567 | 0.696 and 1.03 | -0.213 and -0.52
C=CCN(Cc1ccccc1)C(=O)C1N(C(C)(C)CO)C(=O)C2C(C(=O)O)C3C=CC21O3 (stereo not given) | -1.24 and -0.826 | -0.498 (inactive) and -0.61 (inactive) | -0.358 and -0.475 | -0.126 and -0.0956 | 0.47 and 0.296 | -0.0142 and -0.798 | -0.587 and -0.987 | -1.6 and -1.66 | -2.74 and -1.88 | -2.4 and -2.33
CCN1C(=O)[C@H]2[C@H]3[C@H](O)[C@H](O)CC(=NNC(=O)OCc4ccc(OC)cc4)[C@H]3CC[C@H]2C1=O | 0.878 | -0.388 (inactive) | 0.0979 | -0.0903 | -0.121 | 0.0203 | 0.5 | -0.0112 | 0.737 | 0.364
CCC[C@@H]1C[C@@]1(CCC)[C@@H](NC(=O)c1ccc(-c2ccccc2)cc1)c1cccc(Cl)c1 | -0.0449 and 0.93 | -0.281 (inactive) and -0.599 (inactive) | 1.31 and -0.0569 | 0.723 and 0.0809 | 0.305 and 0.812 | 2.51 and 1.41 | 0.421 and -0.244 | -0.546 and 0.593 | 0.844 and -0.561 | -1.47 and 0.217
C=CCN(C(=O)C1N(C(C)(C)CO)C(=O)C2C(C(=O)O)C3C=CC21O3)c1ccc(OC)cc1 (stereo not given) | -0.821 and -2.22 | 1.39 (inactive) and -0.174 (inactive) | -0.383 and -0.578 | -0.154 and -0.147 | 0.548 and 0.314 | 0.0457 and -0.218 | 0.995 and -0.102 | -0.718 and -1.28 | -4.67 and -4.11 | -0.79 and -1.96
C[C@@H]1CC[C@H]2C(=O)NC[C@@H](O)CN2[C@H]1c1ccc(Br)cc1 | 0.446 and -0.624 | -0.312 (inactive) and 0.171 (inactive) | -0.0598 and -0.207 | -0.14 and -0.046 | 0.702 and -0.138 | 0.703 and 0.229 | -0.172 and -0.0957 | -0.46 and 0.119 | -0.119 and 0.127 | 0.407 and -0.416
C=C[C@@H](C)[C@H](O)c1ccc(O)c2ccccc12 | -0.0066 and 0.457 | 0.342 (inactive) and 0.259 (inactive) | -0.209 and -0.454 | -0.247 and -0.223 | -0.211 and -0.59 | 0.294 and -0.0874 | 0.279 and -0.559 | -0.309 and -1.66 | 1.34 and 0.0548 | -0.418 and -1.3
C#CCN1C(/C=C/c2ccccc2)C(=O)OC[C@H]1c1ccccc1 (stereo not given in full) | -0.147 and 0.723 | -0.0965 (inactive) and 0.733 (inactive) | -0.0766 and 0.228 | -0.181 and -0.101 | -0.114 and 0.493 | 0.096 and 0.45 | -0.317 and 0.0886 | 0.224 and 0.889 | 0.852 and -0.0756 | -0.243 and 0.199
C=CCN(C(=O)C(c1cccs1)N(C(=O)/C=C\C(=O)O)c1ccc(CCO)cc1)C(C)(C)C (stereo not given) | 0.779 and 0.432 | -0.374 (inactive) and -0.419 (inactive) | -0.312 and -0.448 | -0.0708 and -0.0924 | 0.663 and 0.867 | 2.45 and 2.51 | 0.904 and 1.16 | -0.847 and -1.43 | -1.74 and -2.91 | -0.941 and -0.744
O=C(NN=C1C[C@@H](O)[C@@H](O)[C@@H]2[C@@H]3C(=O)N(Cc4ccc5c(c4)OCO5)C(=O)[C@@H]3CC[C@H]12)OCc1ccccc1 | -0.401 | -0.0252 (inactive) | 0.157 | -0.11 | -0.612 | -0.648 | -0.21 | 0.0918 | -0.556 | -0.232
CC(CO)N1C(=O)[C@@H]2C3C(=O)OCCC=C[C@H]3OC23C=CCN(C(C)(C)C)C(=O)[C@@H]13 (stereo not given in full) | 0.231 and -0.322 | -0.734 (inactive) and 0.825 (inactive) | -0.34 and 0.037 | -0.211 and -0.14 | 0.863 and 0.837 | -0.329 and 0.395 | 0.241 and 1.27 | -0.349 and 0.36 | -1.5 and -0.54 | -2.13 and -0.887
C=CCN(CCCC)C(=O)C(c1cccs1)N(C(=O)/C=C\C(=O)O)c1ccc(CCO)cc1 (stereo not given) | -1.02 and -2.4 | 0.127 (inactive) and -0.0505 (inactive) | -0.437 and -0.449 | -0.171 and -0.202 | 0.864 and 0.861 | 0.0769 and -0.501 | 0.132 and -0.426 | -0.798 and -1.53 | -1.26 and -4.41 | -1.83 and -1.63
CN1C(=O)C2CC=C([C@H]3Oc4ccccc4S(=O)(=O)N4CCC[C@@H]34)CC2C1=O (stereo not given in full) | -0.75 and -0.505 | 0.183 (inactive) and -0.213 (inactive) | -0.182 and -0.173 | -0.14 and -0.084 | -0.296 and -0.322 | -0.616 and -0.564 | 0.892 and -0.263 | -1.08 and -1.56 | -0.144 and 0.153 | -0.476 and -1.05
CC(C)[Si]1(C(C)C)OCc2cc(CCCc3cc4c(c(CCc5ccccc5)n3)[Si](C(C)C)(C(C)C)OC4)nc(CCc3ccccc3)c21 | -1.72 and -0.26 | -0.436 (inactive) and -0.38 (inactive) | -0.124 and -0.0578 | -0.125 and -0.108 | -0.139 and 0.0411 | 0.002 and 0.081 | 0.485 and 0.0666 | 0.23 and 0.716 | -0.126 and 0.424 | -1.42 and 0.124
